# In publication PMC4336329 (PLoS ONE, 2015):
# Hit rate of the full screen: of about 310,000 compounds, about 2,200 (0.71%) showed an effect of 50% or more. The effect is printed as a negative number. The full list was thinned out, with strong results kept by preference.
# Biological target: human ether-à-go-go-related gene (hERG) potassium channel (human, UniProt Q12809)
# Assay: primary screen, population patch clamp on CHO cells stably expressing hERG; higher = less effect of the substance
# Chain of human ether-à-go-go-related gene (hERG) potassium channel (Q12809 whole entry, looked up): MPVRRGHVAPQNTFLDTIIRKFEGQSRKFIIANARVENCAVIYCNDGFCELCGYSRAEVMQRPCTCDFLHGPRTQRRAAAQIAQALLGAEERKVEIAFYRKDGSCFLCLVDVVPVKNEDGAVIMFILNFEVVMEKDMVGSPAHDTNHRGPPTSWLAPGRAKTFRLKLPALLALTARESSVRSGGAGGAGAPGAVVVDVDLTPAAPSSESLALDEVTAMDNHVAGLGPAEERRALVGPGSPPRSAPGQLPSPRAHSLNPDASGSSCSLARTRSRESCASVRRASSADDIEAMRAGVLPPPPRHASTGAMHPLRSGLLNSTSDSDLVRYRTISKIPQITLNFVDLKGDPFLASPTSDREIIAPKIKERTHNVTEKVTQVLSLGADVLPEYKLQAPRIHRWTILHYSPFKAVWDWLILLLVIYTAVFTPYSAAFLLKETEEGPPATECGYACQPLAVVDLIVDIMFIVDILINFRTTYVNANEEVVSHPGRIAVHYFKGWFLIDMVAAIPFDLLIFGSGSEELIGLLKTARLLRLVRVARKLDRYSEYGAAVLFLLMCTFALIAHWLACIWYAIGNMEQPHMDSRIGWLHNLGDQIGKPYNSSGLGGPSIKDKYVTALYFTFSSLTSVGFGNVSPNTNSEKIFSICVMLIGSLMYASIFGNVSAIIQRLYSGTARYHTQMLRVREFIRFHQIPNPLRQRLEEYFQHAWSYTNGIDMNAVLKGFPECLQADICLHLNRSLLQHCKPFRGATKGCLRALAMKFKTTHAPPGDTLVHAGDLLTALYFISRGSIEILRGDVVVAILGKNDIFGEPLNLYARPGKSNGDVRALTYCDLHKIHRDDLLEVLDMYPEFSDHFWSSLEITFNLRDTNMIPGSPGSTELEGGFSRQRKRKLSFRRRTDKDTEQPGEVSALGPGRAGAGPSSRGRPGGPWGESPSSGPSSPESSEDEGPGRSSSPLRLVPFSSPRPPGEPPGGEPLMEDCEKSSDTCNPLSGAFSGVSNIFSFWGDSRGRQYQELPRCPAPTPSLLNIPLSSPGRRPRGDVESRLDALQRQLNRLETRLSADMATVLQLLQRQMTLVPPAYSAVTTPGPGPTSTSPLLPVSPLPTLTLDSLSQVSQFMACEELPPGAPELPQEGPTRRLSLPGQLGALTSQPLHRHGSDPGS
row,SMILES,"hERG current change (%, negative = inhibition) at 1uM [%]"
1,COC(=O)c1cc(Br)c(=O)n(-c2ccc(OC)cc2)c1,5.39
2,Cl.ClCCN1CCN(c2ccnc3cc(Cl)ccc23)CC1,7.03
3,CCOC(=O)c1[nH]c2ccc(OC)cc2c1NC(=O)CCN1CCCC(C)C1 (centres unmarked),-3.69
4,N#Cc1nc(Cc2ccccc2)oc1N1CCCC1,4.79
5,Cc1ccc(C(=O)c2c3ccc([N+](=O)[O-])cc3[n+]([O-])n2CCCC(N)=O)cc1,-11.4
6,O=C1CCN(C(=O)Cc2ccccc2[N+](=O)[O-])CC1,14.3
7,Clc1ccc2c(c1)C(c1ccccc1Cl)=NCc1nnc(N3CCN(CCOc4ccccc4)CC3)n1-2.O=C(O)/C=C/C(=O)O,-50.8
8,CCOc1c(Br)cc(CNc2ncn[nH]2)cc1OC,9.07
9,COc1ccc(CCN(C)C2CCCN(S(C)(=O)=O)C2)cc1OC (centres unmarked),6.5
10,Cc1ccc(S(=O)(=O)Nc2cccc(C(=O)NCC3(N4CCCCC4)CCCCC3)c2)cc1F,-76.4
11,C=C(C)CNC(=O)c1ccc(OC2CCN(S(=O)(=O)N(C)C)CC2)cc1,13.2
12,CC1CCC(C(C)C)C(OC(=O)Cn2c(COc3ccccc3)[n+](C)c3ccccc32)C1.[Cl-] (centres unmarked),-54
13,O=C(NCc1ccco1)c1ccc2c(=O)n(Cc3ccco3)c(SCC(=O)N3CCCC3)nc2c1,-66.9
14,COc1ccc(-c2[nH]n(-c3ccc([N+](=O)[O-])cc3)c(=O)c2C=NCCN2CCNCC2)cc1,2.86
15,O=C(Nc1cccc(NC(=O)c2ccc(Cl)cc2)n1)c1ccc(Cl)cc1,14.3
16,Cc1ccc(-n2c(=O)cc(N3CC(C)OC(C)C3)[nH]c2=O)cc1 (centres unmarked),10.6
17,Cc1occc1-c1nnc(SCC(=O)Nc2ccccc2)n1CCc1ccccc1,-20.1
18,O=C(NCCCN1CCOCC1)c1sc2cc(Cl)ccc2c1Cl,6.47
19,Cc1c(N(C)C)nc2ccccc2c1N.O=C(O)C(=O)O,-8.8
20,CC(=O)NC(=S)Nc1ccccc1N1CCN(C(=O)c2ccccc2)CC1,10.6
21,O=C1CSC2(CCCCC2)N1CCO,12.4
22,COc1cc(O)oc1C=Nc1ccc(Cl)cc1,10.9

row,SMILES,"hERG current change (%, negative = inhibition) at 1uM [%]"
1,CCC(=O)Nc1ccc(-c2nnc(SCC(=O)NCC3CCCO3)n2C)cc1 (centres unmarked),14.4
2,CC(=O)Nc1ccc(OS(=O)(=O)c2cc(Cl)ccc2C)cc1,13.6
3,CCOc1ccc2nc(NC(=O)Cc3cccs3)sc2c1,6.15
4,Cc1cc(NC(=O)c2ccccc2)n(-c2ccccc2)n1,12.1
5,Cc1ccc(OCC(=O)N2CCc3ccccc32)cc1,10.7
6,Nc1nc(CN2CCC(Cc3ccccc3)CC2)nc(Nc2ccccc2)n1,-87.4
7,CC(C)Cc1cc(CN2CCC(CO)(Cc3ccccc3)CC2)[nH]n1,-42.9
8,Cc1cc(C)c(S(=O)(=O)NCc2ccncc2)c(C)c1,5.64
9,Oc1ccc(-c2[nH]ncc2-c2ccc(Br)cc2)c(O)c1,6.73
10,C(=C\c1ccccc1)/CSc1nnc(-c2ccncc2)n1Cc1ccco1,-26.9
11,COc1ccccc1N1CCN(CCCCOc2ccc(F)cc2)CC1.Cl,-71.5
12,CCCN(CCC)C(=O)c1oc2ccccc2c1NC(=O)Cc1cccc(OC)c1,19.2
13,O=C(O)Cn1c(=O)c2c(c3ccccc31)CCC2,11.5
14,Cn1c(N)c(C(=O)COC(=O)CSc2ccc(Cl)cc2)c(=O)n(C)c1=O,-2.13
15,Cc1c(C(=O)OCC(=O)N2c3ccccc3CC2C)oc2ccccc12 (centres unmarked),14.6
16,CC(=O)c1cc(C#N)c(SCc2ccc([N+](=O)[O-])cc2)nc1C,10.4
17,CC(OC(=O)CCC1CCCCC1)C(=O)Nc1ccc(S(N)(=O)=O)cc1 (centres unmarked),9.83
18,COc1ccc(-c2csc(NC(=O)CN3C(=O)NC4(CCCC4)C3=O)n2)cc1,1.42
19,CN1CCN(c2nc(-c3ccc(Cl)c(Cl)c3)nc3ccccc23)CC1,9.87
20,CCOC(=O)CSc1nc2ccccc2c(=O)n1CC1CCCO1 (centres unmarked),9.44
21,CC(C)[C@@H]1NC(=O)c2cc([N+](=O)[O-])cc(I)c2NCCC[C@@H](C(N)=O)NC(=O)[C@H](CO)NC1=O,8.46
22,O=C(O)Cn1c(=O)c2c3c(sc2n(Cc2ccc(Cl)cc2Cl)c1=O)CCCC3,6.14

row,SMILES,"hERG current change (%, negative = inhibition) at 1uM [%]"
1,CN1CCN(c2nc(Nc3ccc(F)cc3)nc(Nc3ccc(F)cc3)n2)CC1,-0.878
2,CCCNS(=O)(=O)c1cc(Br)cc2c1N(C(=O)CC)CC2,4.42
3,CN(CC1CCCCO1)C(=O)c1cc(COc2ccc(F)cc2Cl)on1 (centres unmarked),-74.4
4,Cc1cccc2sc(N(CCCN(C)C)C(=O)c3ccco3)nc12.Cl,-54.8
5,CCOc1ccccc1CN1CCN(Cc2ccc(C)o2)CC1CCO (centres unmarked),-9.63
6,COc1ccc(NC(=O)N2CC(C)OC(C)C2)cc1OC (centres unmarked),9.39
7,Cl.OC(COc1ccc(Br)cc1)CN1CCC(Cc2ccccc2)CC1 (centres unmarked),-83.7
8,O=c1[nH]c(=O)n(Cc2ccco2)c2c1C(C(F)(F)F)(C(F)(F)F)N=C(Cc1ccccc1)N2,6.17
9,Cc1cc(N2CCN(c3ccc(C(F)(F)F)cc3[N+](=O)[O-])CC2)c2ccccc2n1,-64.2
10,COc1ccc(C)cc1S(=O)(=O)NCC(c1ccc2c(c1)OCO2)N1CCOCC1 (centres unmarked),5.86
11,CC(=O)c1cccc(Nc2cc(C)nc3ccc(C)cc23)c1.Cl,-13.7
12,COc1cccc(C(=O)NNS(=O)(=O)c2ccc(C)cc2)c1,13
13,COC(=O)C1=C(C(=O)OC)SC2(S1)C(C(=O)OC)=C(C(=O)OC)SC1=C2c2cc(C)ccc2NC1(C)C,11
14,CCc1ccccc1NNC(=O)c1snnc1C,1.7
15,COc1ccc(-n2c(-c3ccccc3)c[n+]3c2CCC3)cc1.[Br-],6.43
16,c1coc(CNc2c3c(nc4ccccc24)CCC3)c1,-82
17,CCOc1ccc(NC(=O)CCC(=O)c2ccc(OC)cc2)cc1,16.1
18,COCCCNC(=O)CS(=O)(=O)Cc1nc(-c2cccc(OC)c2)oc1C,11.3
19,c1ccc(N2CCN(c3nc(-c4ccccn4)nc4ccccc34)CC2)cc1,-26.9
20,c1ccc(-c2oc3ncnc(NCCN4CCOCC4)c3c2-c2ccccc2)cc1,9.8
21,CC12CCC(=O)N1C(C(=O)Nc1cc(C(F)(F)F)ccc1N1CCOCC1)CS2 (centres unmarked),10.5
22,COCCCNC(=O)CN(c1cc(Cl)cc(Cl)c1)S(C)(=O)=O,8.12

row,SMILES,"hERG current change (%, negative = inhibition) at 1uM [%]"
1,CCCCCCN1C2=NCCN2c2ccccc21.Cl,-82.3
2,NC(=O)c1ccccc1NC(=O)CN1CCN(Cc2ccccc2)CC1,-77.7
3,Cc1ccc(Cl)c2sc(N3CCN(C(=O)c4ccco4)CC3)nc12,-0.903
4,Nc1ccccc1-[n+]1c(-c2ccccc2)cc(-c2ccccc2)cc1-c1ccccc1.[O-][Cl+3]([O-])([O-])[O-],0.0928
5,CCCOc1ccccc1N/C(=N/c1nc(C)cc(C)n1)NC(=O)Nc1ccc(Cl)cc1,8.59
6,CCCc1nc(NC(C)=O)c(C#N)c(-c2ccco2)c1CC,0.0807
7,CC(=O)c1ccc2c(c1)OCCOCCOc1ccc(C(C)=O)cc1OCCOCCO2,-84.8
8,CCOC(=O)N1CCN(Cc2nc(N)nc(Nc3ccc(Oc4ccccc4)cc3)n2)CC1,-36.8
9,O=C(c1ccc(OC2CCN(C/C=C/c3ccc(F)cc3)CC2)cc1)N1CCCCC1,-19.2
10,CCOC(=O)c1ccc(NC(=S)N(CCCN2CCCCCC2)Cc2ccco2)cc1,-31.7
11,Cc1ccc(NC(=S)NC(=O)CC2CC(C)(C)OC2=O)cc1 (centres unmarked),8.78
12,COc1cc2c(cc1OC)CN(c1nc(CN3CCOCC3)nc3sc4c(c13)CCCC4)CC2,-54
13,COc1ccc(-c2[nH]ncc2CN(C)CCCN2CCOCC2)cc1F,12
14,COc1ccc(CCN(C)Cc2ccc(OC)c(OCc3ccccc3)c2)cc1OC,-77
15,COc1ccc(S(=O)(=O)N2CCCCC2)cc1NC(=O)c1ccc([N+](=O)[O-])o1,12.4
16,CC(=O)Nc1ccc(SC[C@H](Cc2ccccc2)N2CCN(CCc3ccccc3)CCC2=O)cc1,4.37
17,Br.CCOC(=O)CN1C2=NCCN2c2ccccc21,15.4
18,CCN(CC(=O)NCc1ccc(Cl)cc1)C(=O)c1ccc2cc(OC)ccc2c1,7.72
19,COc1ccc(C(=O)NC(=S)NCc2ccco2)cc1,15
20,C/C=C(/C)C(=O)O[C@@H]1c2c(ccc3ccc(=O)oc23)OC(C)(C)[C@@H]1OC(=O)/C(C)=C\C,9.46
